Results on 35 compounds are retold here after PubChem BioAssay.

Molecules are shown by their SMILES.

The first test can be described thus: binders of probe aFGF2 on microarray, primary screen, stem cell growth factor project, biochemical, small-molecule microarray, fluorescence 635/667 (AID 1067).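 Also: measures binding of biotinylated aFGF2 protein to printed compounds on slides; z-score merges feature fluorescence and signal-to-noise across triplicate slides.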 As to conditions: higher = more signal.
Compound `O=C(O)[C@@]1(Cc2ccccc2)N=C(c2ccc(OCCCO)cc2)O[C@H]1c1ccccc1` yielded a composite z-score of -0.0819. Still for that read-out and setting: with `O=C/C=C/c1ccc2c(c1)OCO2` the figure was -0.115. The same measure, in the same setting: in the case of `CCCC[C@@H]1C[C@H]1[C@@H](NC(=O)c1ccc(-c2ccccc2)cc1)c1ccc(-c2ccccc2)cc1` it was 0.702; in that of `C=CCOC(=O)[C@H]1[C@@H]2C(=O)O[C@@H](c3ccccc3)[C@@H](c3ccccc3)N2[C@@H](c2ccc(OCCOC(=O)[C@@H]3C[C@@H]4C(=O)NCC(=O)N4[C@@H]3c3ccc(O)cc3)cc2)[C@]12C(=O)Nc1ccccc12`, -0.0296; in that of `O=C1O[C@@H](c2ccccc2)[C@@H](c2ccccc2)N2[C@@H](c3ccc(O)cc3)[C@]3(C(=O)Nc4ccc(C#CC5=CCCCC5)cc43)[C@@H](C(=O)O)[C@H]12`, -0.0908.

Regarding `CC(=O)Nc1cc(Br)ccc1C(=O)O`, the composite z-score turned out to be 0.0308. The same measure, in the same setting: with `CC(C)(C)OC(=O)CC[C@@]1(C(=O)O)N=C(c2ccc(OCCCO)cc2)O[C@@H]1c1ccccc1N=[N+]=[N-]` the figure was 0.0918.

A further test is described as follows: binders of probe aFGF10 on microarray, primary screen, stem cell growth factor project, biochemical, small-molecule microarray, fluorescence 635/667 (AID 1071).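 Also: score merges 667 nm spot intensity and signal to noise from triplicate slides.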 The following applies: higher = more signal.
Compound `COCCOC(=O)N1C(=O)[C@@]2(c3cc(C#CCC(C(=O)OC)C(=O)OC)ccc31)[C@H](c1ccccc1OCCO)N1[C@H](c3ccccc3)[C@H](c3ccccc3)OC(=O)[C@H]1[C@@H]2C(N)=O` gave a composite z-score of 1.17. On the same count and under the same terms, in the case of `CC(C)NC(=O)[C@@H]1c2ccccc2C(=O)N(Cc2ccccc2Cl)[C@H]1c1ccc(CO)cc1` it was -0.277. Turning to `COc1ccc(CCNC(=O)[C@@]2(c3ccc([N+](=O)[O-])cc3)CC(=O)N(CC34CC5CC(CC(C5)C3)C4)[C@@H]2c2ccc(CO)cc2)cc1`, the composite z-score is 0.268. On the same count and under the same terms, with `COc1ccc(CCNC(=O)[C@@H]2c3ccccc3C(=O)N(Cc3ccc(OC(F)(F)F)cc3)[C@H]2c2ccc(CO)cc2)cc1` the figure was 0.252; with `CCOC(=O)[C@H]1C[C@H]2O[C@@]23C[C@H]1C(=O)N1CCCC1[C@@H]3O[Si](C)(C)C(C)(C)C` (some centres not stated), -0.101. The compound `Cc1cc(C)cc(N2C(=O)CS(=O)(=O)C2c2cccc([N+](=O)[O-])c2)c1` (configuration not stated) returned a composite z-score of 0.366.

`O=C(CS)NCCCCCCNC(=O)[C@H]1C[C@H]2C(=O)N3CCC[C@H]3C(=O)N2[C@H]1c1cccc(OCCO)c1` came in with a composite z-score of 0.635. On the same count and under the same terms, in the case of `C=CC(COC(C)=O)NS(=O)(=O)c1ccc(Br)cc1` (configuration not stated) it was 0.366.

Compound `CCCC[C@H]1OB(O)C[C@H]2C1=C(C)C[C@H]1C(=O)N(Cc3ccccc3)C(=O)[C@H]12` showed a composite z-score of 0.951.

`O=C1OCCC/C=C\[C@H]2OC34C=CCN(Cn5nnc6ccccc65)C(=O)[C@H]3N(CCCCCO)C(=O)[C@@H]4C12` (some centres not stated) had a composite z-score of -0.821.

Compound `CC(C)C[C@@H]1NC(=O)[C@@H]2C[C@H](C(=O)NCCCCCC[N+](C)(C)C)[C@H](c3ccc(O)cc3)N2C1=O` displayed a composite z-score of 0.154.

`CC(C)C[C@@H]1NC(=O)[C@H]2C[C@@H](C(=O)NCCCCCCNC(=O)CS)[C@@H](c3cccc(OCCO)c3)N2C1=O` returned a composite z-score of 0.43.

`CCOC(=O)C1=CCC(c2ccc([N+](=O)[O-])cc2)N(S(=O)(=O)c2ccc(C)cc2)C1` (configuration not stated) registered a composite z-score of 0.294. In turn, `CN(C)CCCNC(=O)[C@@]1(Cc2ccccc2I)c2ccccc2C(=O)N(Cc2ccccc2C(F)(F)F)[C@H]1c1ccc(CO)cc1` returned a composite z-score of -0.935.

`O=C1OCC=C[C@H]2OC34C=CCN(c5ccc6ccccc6c5)C(=O)[C@H]3N(CCCO)C(=O)[C@@H]4[C@@H]12` (some centres not stated) yielded a composite z-score of -0.657. Same read-out and setting: in the case of `CC(=O)NCCCC[C@@H]1NC(=O)[C@H]2C[C@@H](C(=O)NCCCCCC[N+](C)(C)C)[C@@H](c3cccc(OCCO)c3)N2C1=O` it was 0.245.

Consider `C=CCOC(=O)[C@@H]1[C@H]2C(=O)O[C@H](c3ccccc3)[C@H](c3ccccc3)N2[C@H](c2ccc(OCCOC(=O)[C@@H]3C[C@@H]4C(=O)NCC(=O)N4[C@@H]3c3cccc(OCCO)c3)cc2)[C@@]12C(=O)Nc1ccc(I)cc12`, for which the composite z-score amounted to 0.818.

In the case of `CC(C)OC(=O)CC(=O)CC(O)c1ccc(C#N)cc1` (configuration not stated), the composite z-score amounted to 0.356. On the same count and under the same terms, with `C=CCNC(=O)[C@H]1[C@@H]2C(=O)O[C@@H](c3ccccc3)[C@@H](c3ccccc3)N2[C@@H](c2ccc(O)cc2)[C@]12C(=O)N(C(=O)OCCOC)c1ccc(C#CCCO)cc12` the figure was 0.932. `C=CC[C@@]1(C(=O)O)N=C(c2ccc(OCCCO)cc2)O[C@@H]1c1ccccc1N=[N+]=[N-]`: the composite z-score came out at 0.484.

As for `CC(=O)NCCCC[C@@H]1NC(=O)[C@@H]2C[C@H](C(=O)NCCCCN(C)C)[C@H](c3ccc(O)cc3)N2C1=O`, the composite z-score is -0.971. On the same count and under the same terms, with `CCOC(=O)C1=C[C@@H](CC)N(S(=O)(=O)c2ccc(C)cc2)[C@H]1c1ccccc1` the figure was 0.572; with `Cc1ccc([C@H]2[C@H](C(=O)O)[C@H](Sc3ccccc3)[C@@H](C(C)C)N2S(=O)(=O)c2ccc(C)cc2)cc1`, 0.307; with `COCCOC(=O)N1C(=O)[C@@]2(c3cc(C#CCNC(N)=O)ccc31)[C@H](c1ccc(OCCO)cc1)N1[C@H](c3ccccc3)[C@H](c3ccccc3)OC(=O)[C@H]1[C@@H]2C(=O)N1CCc2cc(OC)c(OC)cc2C1`, 0.164.

`C=C[C@@H](COC(C)=O)N(Cc1ccc([N+](=O)[O-])cc1)S(=O)(=O)c1ccc(Br)cc1` showed a composite z-score of 0.642. The same measure, in the same setting: in the case of `CCCCC(CC)C(O)C1C=CC2C(=O)N(c3ccccc3)C(=O)C2N1Nc1ccccc1` (configuration not stated) it was 0.698; in that of `COC(=O)C[C@H]1O[C@]2(C(=O)N(Cc3ccccc3)c3ccc(NC(C)=O)cc32)[C@@H](C)[C@@H]1[Si](C)(C)c1ccc(OC)cc1`, 0.489. The compound `COCCOC(=O)N1C(=O)[C@@]2(c3ccccc31)[C@H](C(=O)NC[C@H](O)c1ccccc1)[C@H]1C(=O)O[C@H](c3ccccc3)[C@H](c3ccccc3)N1[C@@H]2c1ccc(OCCO)cc1` displayed a composite z-score of 0.36. The compound `O=C(O)[C@@]1(Cc2ccccc2)N=C(c2ccc(OCCCO)cc2)O[C@H]1c1ccccc1` had a composite z-score of 0.0083. Still for that read-out and setting: with `O=C/C=C/c1ccc2c(c1)OCO2` the figure was 0.182; with `CCCC[C@@H]1C[C@H]1[C@@H](NC(=O)c1ccc(-c2ccccc2)cc1)c1ccc(-c2ccccc2)cc1`, 0.711. For `C=CCOC(=O)[C@H]1[C@@H]2C(=O)O[C@@H](c3ccccc3)[C@@H](c3ccccc3)N2[C@@H](c2ccc(OCCOC(=O)[C@@H]3C[C@@H]4C(=O)NCC(=O)N4[C@@H]3c3ccc(O)cc3)cc2)[C@]12C(=O)Nc1ccccc12`, the composite z-score was 0.515. As to `O=C1O[C@@H](c2ccccc2)[C@@H](c2ccccc2)N2[C@@H](c3ccc(O)cc3)[C@]3(C(=O)Nc4ccc(C#CC5=CCCCC5)cc43)[C@@H](C(=O)O)[C@H]12`, the composite z-score is 0.725. In turn, `CC(=O)Nc1cc(Br)ccc1C(=O)O` showed a composite z-score of 0.239. The same measure, in the same setting: with `CC(C)(C)OC(=O)CC[C@@]1(C(=O)O)N=C(c2ccc(OCCCO)cc2)O[C@@H]1c1ccccc1N=[N+]=[N-]` the figure was 1.11.
